From ChEMBL document CHEMBL4513216, “Probing the Open Global Health Chemical Diversity Library for Multistage-Active Starting Points for Next-Generation Antimalarials” (ACS Infect Dis, 2020)
In all, about 69,000 compounds went through this assay and about 8,600 (12%) showed an effect of 50% or more. This excerpt belongs to a sample that is enriched for strong results.

tested on: Plasmodium berghei; assay: Screen against P. berghei liver stage (PbLuc), transformed with Luciferase, at 10uM; assay type: functional, HepG2; conditions: tested at 10 uM

| Compound | INHIBITION [%] |
| --- | --- |
| O=C(NCCn1nc(C2CCNC2)c2cccnc21)c1ccccc1 (centres undefined) | -11.7 |
| N#Cc1cccc(CN2C[C@@H](NC(=O)C3CC3)[C@H]3OCCC[C@H]32)c1 | 42 |
| O=C(NCCn1ccnc1)N1CCCC1c1ccncc1 (centres undefined) | 31.9 |
| Cc1cc2n(n1)CCN(c1nc(N)nc3c1CCNCC3)C2 | 12.1 |
| CN(C)C1CC2(CCN(C(=O)c3csnn3)CC2)c2ccccc21 (centres undefined) | -22.1 |
| CCC[C@@H]1CN(C(=O)c2cc3ccccc3cc2O)C[C@H]1N(C)C | 51.5 |
| CNC(=O)N1C[C@@H]2C[C@H](C(=O)Nc3cccnc3)[C@H](C1)O2 | 54.4 |
| O=C(N1CCCC1)C1(Cc2ccc(-c3cccs3)cc2)CCNC1 (centres undefined) | 50.9 |
| CC(C)c1nccn1C1CCCN(C(=O)c2nccnc2N)C1 (centres undefined) | 41.5 |
| CC(C)N1CCC(Cc2cc(-c3ccccc3C(=O)O)ncn2)CC1 | 18.8 |
| O=C1CCCN1CC1CN(C(=O)N2CCOCC2)Cc2nccn2C1 (centres undefined) | 34.4 |
| Cc1ccc(C)c(C(O)CN(C)Cc2nnc3ccccn23)c1 (centres undefined) | 23.3 |
| CCCc1ccc(CN2C[C@H]3C(=O)N(CC4CC4)C[C@@]3(C(=O)O)C2)o1 | 6.28 |
| Cc1cc(C)n(CC2CCCN2Cc2ncc(C(C)(C)C)o2)n1 (centres undefined) | -25.6 |
| COc1cccc(C2CN(CCc3ccncc3)CCO2)c1 (centres undefined) | 10.5 |
| CS(=O)(=O)c1ccc(NCc2ccccc2)cn1 | 27.3 |
| OC(CN(Cc1ccccc1)Cc1ccon1)c1cccs1 (centres undefined) | 70.1 |
| CN(Cc1ccccn1)C(=O)c1nn(C)c2c1CCN(CC1CC1)C2 | 48.2 |
| CO[C@H]1CCN(S(=O)(=O)c2cn(C)cn2)[C@H]1Cc1ccccc1 | -8.85 |
| Cn1cnnc1SCC(=O)NC1CC(=O)N(CCc2cccc(Cl)c2)C1 (centres undefined) | 6.29 |
| CC(=O)N1CCCC1c1nccc(C)n1 (centres undefined) | 21.6 |
| c1cnc(N2CCO[C@H]3CN(Cc4csnn4)C[C@H]32)cn1 | 23.3 |
| Cc1cc(N2CCc3cnc(C)nc3C2)n2nc(C(F)(F)F)nc2n1 | 10.6 |
| Cc1cc(NC(=O)NC2CCN(C(C)C)CC2)c2ncccc2c1 | 70.5 |
| COCCn1nc(C(=O)N(C)Cc2cccnc2)ccc1=O | 6.72 |

| Compound | INHIBITION [%] |
| --- | --- |
| O=C([C@@H]1CCCO1)N1CCN(Cc2ccncc2)c2ncccc2C1 | 40.3 |
| Cn1cc(N2C(=O)CC[C@@H]3[C@H]2CCN3Cc2ccncc2)cn1 | -10.4 |
| COc1ccc(CN2CCC3(CC2)CN(c2ccccn2)CCO3)cc1 | 26.4 |
| CNC(=O)CCOC(=O)c1cccc(-n2cccn2)c1 | 77.7 |
| COCCCNC(=O)CN(C)Cc1ccc(F)cc1Cl | -102 |
| O=C(COc1coc(CN2CCCCC2)cc1=O)NCc1ccccc1 | 9.48 |
| COC(=O)N1CCN(Cc2ccccc2Cl)CC1 | 33.7 |
| Cc1cccc(=O)n1CCC(=O)N1CC[C@@](O)(C2CCC2)[C@H](C)C1 | 47.6 |
| COCCN(C)c1cnn(C)c(=O)c1Br | 17.5 |
| O=C(O)c1c(-c2cncnc2)ncc2c1CCN(Cc1ccco1)C2 | -27.1 |
| Cn1ccc(C(=O)N2C[C@@H]3CN(CC4CC4)CCO[C@@H]3C2)n1 | 27.5 |
| COc1ccc(-c2nnc(SCC(=O)NCC(C)C)[nH]2)c(OC)c1 | -30.8 |
| Cc1cnn(CC2CN(C=C3NN=C(c4occc4C)O3)CCO2)c1 (centres undefined) | 13.3 |
| Cc1nc(C(=O)NCc2ccc(N3CCNC(=O)C3)c(F)c2)cs1 | -11.7 |
| CCCn1cc(NC(=O)c2cccc(CN3CC=CC3)c2)nn1 | -57.5 |
| COc1cccc(S(=O)(=O)CCN2CCN(CCO)CC2)c1 | 8.24 |
| CC(C)c1nnc(CN2CCCC(c3cc(C(N)=O)[nH]n3)C2)o1 (centres undefined) | 33.7 |
| CC(NC(=O)COc1cccc[n+]1[O-])C1CC1 (centres undefined) | 76.7 |
| CCOCCN1CCN(Cc2nnc(C3CC3)o2)CC1CC (centres undefined) | 0 |
| CN(C)C(=O)[C@]12CCCN(CC3CC3)C[C@H]1CN(c1ccccn1)C2 | 0.618 |
| CN1CCN(c2cc(Sc3cccs3)nc(N)n2)CC1CCO (centres undefined) | 50.2 |
| NC(=O)c1c(-c2ccc(Cl)cc2Cl)csc1NC(=O)CCC(=O)O | 44.9 |
| Cc1nc(C)n(CC2CCCN(Cc3cccnc3)C2)n1 (centres undefined) | -14.6 |
| CN(C)CC1CN(Cc2cc(Cl)cc3cccnc23)CCO1 (centres undefined) | 23.4 |
| COc1ccc(-c2nc(C(=O)NCC3CCOC3)cs2)cc1OC (centres undefined) | 34.7 |

| Compound | INHIBITION [%] |
| --- | --- |
| CCc1ccc(O)c(C(=O)N2CCN(CC(=O)N(C)C)CC2)c1 | 47.7 |
| O=C(NCc1cccs1)[C@@H]1CC[C@@H]2[C@@H](CCN2C2CCOCC2)O1 | 27.6 |
| COc1ccnc(N2CCN(C(=O)Cc3csc(C)n3)CC2)n1 | -55.4 |
| CNC(=O)[C@H]1C[C@@H]2CN(Cc3c(C)noc3C)C[C@@H]2N1C(C)=O | 22.2 |
| Cc1nc(COc2cccc(C#N)c2)no1 | 54.4 |
| Cc1ccc2c(c1)C(NC1CC1)CC21CCNCC1 (centres undefined) | 42.1 |
| O=C(NCCN1CCCCC1)C(c1ccccc1)N1CCCC1 (centres undefined) | -22.1 |
| C[C@H]1C[C@@H]2CCN(Cc3ccco3)C[C@H]2O1 | 46.2 |
| CCCn1cc(NC(=O)c2ccc(N(C)CC)cc2)ccc1=O | 46.6 |
| COc1ccccc1C1CCCN1CC(=O)N1CCC(C(N)=O)CC1 (centres undefined) | 34 |
| CC(C)(O)CCc1cccc(C(=O)N2CCC3(CCOCC3)CC2)c1 | -147 |
| Cc1nc(CN2C[C@@H]3CN(c4ncc(F)cn4)C[C@@H]3C2=O)cs1 | 5.63 |
| COCCNC(=O)[C@H]1CO[C@H]2CCN(Cc3cccs3)C[C@H]2C1 | 38.5 |
| O=C(c1cccs1)N1CCC(Cn2nc(-c3ccco3)ccc2=O)CC1 | 33.5 |
| CC1=C(C#N)C(=O)NC(=O)/C1=C\c1c(C)[nH]n(-c2ccccc2)c1=O | -25.6 |
| CC(=O)N1CCC2(CC1)CCN(S(=O)(=O)c1ccccc1)C2 | -18.4 |
| NC(=O)c1cccc(CCNC(=O)N2CCCC2)c1 | 58.1 |
| CCCc1nnsc1C(=O)N1CCN(CC(C)O)CC1 (centres undefined) | 51.7 |
| O=C(c1ccc[nH]1)N1CCCC(c2cc(C(F)(F)F)[nH]n2)C1 (centres undefined) | 54.4 |
| COc1ccc(C2CCCN2c2nnc(C)s2)c(OC)c1 (centres undefined) | 15.5 |
| Cc1ccc2c(n1)N(CCN(C)C)CCN(C(=O)c1cccs1)C2 | 74.2 |
| Cn1c(=O)c2cc(C(=O)NCc3ccncc3)ccc2n(C)c1=O | -4.82 |
| Cc1cnc(CN2CCOC(Cn3nc(C)cc3C)C2)cn1 (centres undefined) | 32.9 |
| CCc1ccc(S(=O)(=O)N2CC3(COC(C)(C)OC3)C2)s1 | 42.7 |
| Cn1nnnc1SCc1cc2c(cc1Cl)OCO2 | 25.2 |

| Compound | INHIBITION [%] |
| --- | --- |
| CN(C)S(=O)(=O)NCc1nn(CCN2CCCC2)c(=O)c2ccccc12 | 5.03 |
| Cc1cc2nc(C(C)C)cc(N3CCC(O)CC3)n2n1 | 11.3 |
| CC(C)CN(Cc1ccc(-n2cncn2)cc1)Cc1ccccn1 | 34.9 |
| CS(=O)(=O)N1Cc2ccnn2CC(C(=O)NCc2cccnc2)C1 (centres undefined) | 77.4 |
| CS(=O)(=O)N1CC[C@@H]2O[C@@H](COCC(=O)N3CCCC3)CC[C@@H]21 | 1.9 |
| O=C(Nc1cccnc1)[C@H]1C[C@H]2CN(Cc3ccc(F)cc3)C[C@@H]1O2 | 63.7 |
| Cc1ocnc1C(=O)N(C)[C@@H]1CC[C@@H](n2ccnc2C)[C@@H]1O | 45.9 |
| Cc1csc(C(=O)N2CCC(S(C)(=O)=O)C2)c1 (centres undefined) | 12.3 |
| O=C(CSCc1ccncc1)NCc1csc(Br)c1 | 43.2 |
| CNc1cc2c(nn1)CCN(C(=O)c1ccoc1)C2 | 51.3 |
| CC(C)NC(=O)CNC(C)c1c(F)cccc1Cl (centres undefined) | 31.2 |
| CC(Cn1cccn1)NC(=O)CCC(=O)c1cccs1 (centres undefined) | -13.5 |
| Cc1ccc(CN2CCC(O)(Cn3ccc4ncccc43)CC2)o1 | 28 |
| Cc1noc(C)c1CN(C)c1ncnc2ccccc12 | 35.6 |
| CC(C)(C)OC(=O)N1CCN(C(=O)CCn2cccn2)CC1 | 38.05 |
| CC(C)(C)C(=O)N1C[C@@H]2COC[C@]2(c2nnc(C3CC3)o2)C1 | -9.54 |
| Cc1n[nH]cc1CNCC1(c2cccc(F)c2)CCOCC1 | -11.9 |
| Cc1ccc(N2CCC3(CCN(C(=O)c4ccsc4)CC3)CC2)nn1 | 9.63 |
| CC(O)CN1CCN(C(=O)c2ccc(N(C)C)nn2)CC1 (centres undefined) | 51.2 |
| Cn1c(=O)n(C)c2nc(Cl)c(CC(=O)c3ccccc3)n2c1=O | -6.47 |
| Cc1ccc(S(N)(=O)=O)cc1C(=O)NC1CCN(C2CC2)CC1 | -10.9 |
| O=C(C1CC1)N1CCC(Nc2nc(O)cc(-c3ccsc3)n2)CC1 | -5.78 |
| CCN1CCN(Cc2nc(CC(C)C)no2)CC1 | 16.45 |
| CC(NCc1ccc(C(N)=O)cc1)c1ccc(Cl)c(Cl)c1 (centres undefined) | -29.2 |
